SMILES strings stand for the structures. Records with an inconclusive call do not appear. This is one part of the list. Calls of active or inactive are those of the source. Unless noted, calls follow the shape of the dose curve; as a rule, active = well fitted curve in the direction sought with a large enough effect; inconclusive = small, poorly fitted or top-dose-only effect, or another doubt; inactive = no such curve, though single readings can be large; an effect the other way counts as inactive or inconclusive.

Assay [1] concerns the target Calcium and integrin-binding protein 1 (Homo sapiens) (UniProt Q99828). Put plainly: Primary qHTS for Identification of Calcium Integrin Binding Protein 1 (CIB1) Competitor (AID 1508620).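 Also: GST tagged CIB1 binding a fluorescein labelled alphaIIb integrin peptide tracer; top concentration of the series differs between compounds; % is scaled to controls: 0 for no effect and ±100 for the full control effect.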 In outline:
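Fluorescence polarization competition: CIB1-GST (1 uM final) preincubated with compound 15 min at room temperature, then FITC-labeled alphaIIb peptide (100 nM final) added for another 15 min. Polarization read at Ex 480/Em 540.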
On the technique in general: In qHTS, concentration-response curves come from the screen itself.

Assay [2] deals with N-terminal Xaa-Pro-Lys N-methyltransferase 1 (Homo sapiens) (UniProt Q9BV86). Kind of assay: Confirmatory qHTS for Inhibitors of N-terminal methyltransferase 1 (NTMT1): MTaseGlo Assay (AID 1645874). Also: nearly all actives have a fitted effect of over 65% in size. Also: potency is read from the fitted curve at half-maximal effect. In outline:
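Enzyme mix (125 nM NTMT1, 100 uM SAM) + compound, 15 min RT; + 1 uM SPKRIA, 30 min RT, dark; MTase-Glo reagent 30 min, detection solution 30 min; luminescence. % inhibition vs no-enzyme/DMSO controls, 4-parameter Hill fit.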

The target in assay [3] is Glutathione peroxidase 1 (Homo sapiens) (UniProt P07203). Kind of assay: Primary qHTS Assay for Inhibitors of Recombinant Selenoprotein Glutathione Peroxidase 1 (GPX1) (AID 1845191). Also: % is scaled to controls: 0 for no effect and ±100 for the full control effect; nearly all actives have a fitted effect of over 65% in size. In outline:
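GPX1 10 nM, GR 100 nM, GSH 1 mM, NADPH 0.5 mM, CHP 0.5 mM (final). 30-min cpd preincubation, RT. Ex340/Em450 read t=0, t=15 min.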

Assay [4] concerns the target Phospholipid hydroperoxide glutathione peroxidase GPX4 (Homo sapiens) (UniProt P36969). Put plainly: Primary qHTS Assay for Inhibitors of Recombinant Selenoprotein Glutathione Peroxidase 4 (GPX4) (AID 1845192). Also: % is scaled to controls: 0 for no effect and ±100 for the full control effect; nearly all actives have a fitted effect of over 65% in size. Conditions: outcome: dose series up to 50 µM unless noted. In outline: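 qHTS, GR-coupled: GPX4 200 nM + cpd 30 min RT → GSH 1 mM, NADPH 0.5 mM, GR 100 nM → CHP 0.5 mM start; fluor 340/450 at t0 and t15 min; no-enzyme wells as control.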

Assay [5] in a line: qHTS drug screen for cell cycle checkpoint inhibitors in PARPi-resistant BRCA-mutant ovarian cancer cell lines. (AID 1963452; calls by dose curve). Conditions: PEO1/OlaR viability, CellTiter-Glo luminescence, 96 h, stronger effect = lower value. A digest of the protocol: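 PEO1, PEO4 and PEO1/OlaR ovarian cancer cells, 600 per well, exposed 96 h at 37C to a dilution series. Viability read by CellTiter-Glo luminescence, normalized to DMSO and empty wells; activity summarized as Z-AUC.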

Assay [6] can be described thus: qHTS profiling of the MIPE4 collection as inhibitors of Plasmodium falciparum (3D7) proliferation (AID 743344; call rule not given here;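 also: scaled between DMSO vehicle wells and 0.29 µM artemisinin as full inhibition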). Conditions: P. falciparum 3D7 in erythrocytes, SYBR Green DNA fluorescence, 72 h; at 28.5 µM (top of the series). In outline: (§1)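 Parasite DNA was quantified by SYBR Green I fluorescence (ex 485, em 535 nm) after overnight lysis in saponin/Triton buffer at room temperature. Cultures at 0.3% parasitemia and 2.5% hematocrit were first exposed to compound for 72 h at 37 C; signals were normalised to artemisinin (0.29 uM) and vehicle wells.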

Assay [7] is described as follows: qHTS profiling of the MIPE4 collection as inhibitors of Plasmodium falciparum (DD2) proliferation (AID 743345; call rule not given here). Particulars: P. falciparum Dd2 in erythrocytes, SYBR Green DNA, 72 h; at 28.5 µM (top of the series). A digest of the protocol:
as §1

Assay [8] can be described thus: qHTS profiling of the MIPE4 collection as inhibitors of Plasmodium falciparum (DD2) proliferation (Rep 2) (AID 743346; call rule not given here). Conditions: P. falciparum Dd2 in erythrocytes, SYBR Green DNA, 72 h; at 28.5 µM (top of the series). In outline: as §1
A short description of assay [9]: qHTS profiling of the MIPE4 collection as inhibitors of Plasmodium falciparum (HB3) proliferation (AID 743347; call rule not given here;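 also: plate controls were DMSO vehicle wells for no effect and artemisinin wells for full effect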). Conditions: P. falciparum HB3 in erythrocytes, SYBR Green DNA, 72 h; at 28.5 µM (top of the series). A digest of the protocol:
as §1

The target in assay [10] is DNA repair nuclease/redox regulator APEX1 (Homo sapiens) (UniProt P27695). Kind of assay: Confirmation qHTS Assay for Inhibitors of the Human Apurinic/apyrimidinic Endonuclease 1 (APE1) (AID 2572). Also: potency is read from the fitted curve at half-maximal effect; nearly all actives have a fitted effect of over 30% in size. Conditions: purified APE1, fluorogenic abasic-site DNA cleavage. In outline:
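APE1 endonuclease activity was assessed as fluorescence released when the enzyme nicked a quenched abasic-site duplex (50 nM final). Compounds were preincubated with enzyme 15 min at room temperature before substrate addition.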

In assay [11] the target is Tyrosyl-DNA phosphodiesterase 1 (Homo sapiens) (UniProt Q9NUW8). Put plainly: Confirmation Assay for Inhibitors of Tyrosyl-DNA Phosphodiesterase (TDP1) (AID 489007). Also: potency is read from the fitted curve at half-maximal effect; nearly all actives have a fitted effect of over 40% in size. Conditions: recombinant human TDP1 enzymatic activity, dose-response. A digest of the protocol:
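Loss of AlphaScreen signal reports Tdp1 cleavage of a dual-labelled DNA substrate. Conditions: 1 nM E. coli-derived enzyme, 15 nM substrate, 15 min compound preincubation, 5 min reaction, 10 min bead incubation, all at room temperature.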

Assay [12] addresses Lethal(3)malignant brain tumor-like protein 1 (Homo sapiens) (UniProt Q9Y468). Put plainly: qHTS Assay for the Inhibitors of L3MBTL1: Hit Validation (AID 540279). Also: potency is read from the fitted curve at half-maximal effect; nearly all actives have a fitted effect of over 70% in size. Conditions: L3MBTL1 methyl-lysine binding inhibition, biochemical qHTS. In outline: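 AlphaScreen competition format: 50 nM L3MBTL1 preincubated 30 min at room temperature with 75 nM biotinylated H3(1-15)K9me1 peptide, then compounds added for 30 min, then streptavidin donor and nickel chelate acceptor beads (10 ug/mL final) for 30 min dark.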

Assay [13] can be described thus: qHTS Assay for the Inhibitors of L3MBTL1: Hit Validationin AlphaScreen Counterscreen (AID 602224). Also: 0% is about no effect. In outline:
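Room-temperature AlphaScreen artifact check: compound with b-His6 15 min, then streptavidin donor and nickel acceptor beads (10 ug/mL each; b-His6 1 nM final) for 30 min in the dark before reading.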

In assay [14] the target is Phosphoglycerate kinase, glycosomal (Trypanosoma brucei brucei) (UniProt P07378). Put plainly: qHTS for inhibitors of Phosphogylcerate Kinase: Hit Validation Screen (AID 686980). Also: potency is read from the fitted curve at half-maximal effect; nearly all actives have a fitted effect of over 65% in size. Particulars: TbPGK coupled GAPDH assay, Kinase-Glo luminescence. A digest of the protocol: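 Recombinant glycosomal PGK reaction used 1,3-bisphosphoglycerate generated in-well by GAPDH (100nM final) in 100mM TEA pH 7.6, 5mM MgCl2, 0.01% Tween-20. After 60 minutes at room temperature, ATP was read by Kinase-Glo Plus luminescence end-point.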
Chain of Phosphoglycerate kinase, glycosomal (Trypanosoma brucei brucei) (P07378 whole entry, looked up): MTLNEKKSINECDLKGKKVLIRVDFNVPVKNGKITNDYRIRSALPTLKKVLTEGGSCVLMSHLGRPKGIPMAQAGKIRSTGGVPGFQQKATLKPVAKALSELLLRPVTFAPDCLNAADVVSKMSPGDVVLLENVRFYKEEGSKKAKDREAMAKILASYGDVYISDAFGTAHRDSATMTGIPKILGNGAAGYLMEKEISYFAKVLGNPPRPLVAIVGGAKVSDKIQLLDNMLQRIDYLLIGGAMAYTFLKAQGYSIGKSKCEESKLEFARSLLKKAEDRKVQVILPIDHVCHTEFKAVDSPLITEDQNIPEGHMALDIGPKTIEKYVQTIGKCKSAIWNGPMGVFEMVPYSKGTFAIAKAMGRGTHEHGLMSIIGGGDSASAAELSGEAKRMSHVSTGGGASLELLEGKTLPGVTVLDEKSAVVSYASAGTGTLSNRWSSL

For assay [15], the target named is DNA polymerase iota (Homo sapiens) (UniProt Q9UNA4). Kind of assay: qHTS for Inhibitors of Polymerase Iota: Confirmatory Assay for Cherry-picked Compounds (AID 720496). Also: potency is read from the fitted curve at half-maximal effect. Particulars: Pol iota primer extension, TAMRA/BHQ fluorescence. In outline: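 10 nM Pol iota + cpd, 15 min RT; start w/ 50 nM (final) TAMRA reporter/BHQ-2 template primer substrate; ex 525/em 598 nm read at 0 and 10 min kinetic.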

Assay [16] addresses Bifunctional 3'-5' exonuclease/ATP-dependent helicase WRN (Homo sapiens) (UniProt Q14191). Kind of assay: qHTS for Inhibitors of WRN Helicase: Confirmatory Assay for Cherry-picked Compounds. (AID 720497). Particulars: WRN helicase DNA unwinding, fluorescence kinetic. A digest of the protocol:
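Kinetic fluorescence helicase read-out (525 nm excitation, 598 nm emission) on a forked duplex substrate at 100 nM with 2 mM ATP. Enzyme: 20 nM WRN, exposed to compound for 15 min at room temperature. Responses normalized to buffer-only and positive-control wells.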

The nature of assay [17]: qHTS for Inhibitors of WRN Helicase: Thiazole Orange DNA Binding Counterscreen (AID 720499).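 Also: drop in dye fluorescence marks compound binding to DNA; % is scaled to controls: 0 for no effect and ±100 for the full control effect; nearly all actives have a fitted effect of over 60% in size.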 In outline: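 Mixture of 100 nM thiazole orange and 50 nM unlabeled DNA exposed to compound 15 min at room temperature. Dye displacement monitored by 480/530 nm fluorescence, identifying nonspecific DNA binders.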
Assay [18] has as its target DNA polymerase kappa (Homo sapiens) (UniProt Q9UBT6). Kind of assay: qHTS for Inhibitors of Polymerase Kappa: Confirmatory Assay for Cherry-picked Compounds (AID 720501). Also: potency is read from the fitted curve at half-maximal effect. Particulars: purified Pol-kappa, fluorescent strand-displacement substrate. A digest of the protocol: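 Human Pol-kappa, dispensed at 10 nM, was preincubated with compounds for 15 min at room temperature. Reactions were started with primer/template substrate (50 nM final) carrying a TAMRA reporter strand and BHQ-2-quenched template, and fluorescence (ex 525/em 598 nm) was read at 0 and 10 min.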

Assay [19] deals with DNA polymerase eta (Homo sapiens) (UniProt Q9Y253). Put plainly: qHTS for Inhibitors of Polymerase Eta: Confirmatory Assay for Cherry-picked Compounds (AID 720502). Also: potency is read from the fitted curve at half-maximal effect. Conditions: Pol eta primer extension, TAMRA/BHQ fluorescence, 10 min. In outline:
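Strand-displacement fluorescence (525 nm excitation, 598 nm emission) was read kinetically at 0 and 10 min after adding 50 nM final TAMRA-reporter/BHQ-2-template substrate. Beforehand, 10 nM Pol eta had been exposed to compound for 15 min at room temperature.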

For assay [20], the target named is RecQ-like DNA helicase BLM (Homo sapiens) (UniProt P54132). Put plainly: qHTS for Inhibitors of WRN Helicase: BLM Helicase Counterscreen for WRN Inhibitors (AID 720503). Also: potency is read from the fitted curve at half-maximal effect; nearly all actives have a fitted effect of over 60% in size. Particulars: Recombinant BLM helicase DNA unwinding, red fluorescence. In outline:
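1 nM BLM, Tris pH 8.0/NaCl/MgCl2/DTT/Tween-20; cpd preinc 15 min RT; start w/ 100 nM DNA + 2 mM ATP final; fluorescence (ex 525/em 598) two reads 15 min apart; normalized to enzyme-free and DMSO controls.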

The target of assay [21] is Rap guanine nucleotide exchange factor 3 (Homo sapiens) (UniProt O95398). Kind of assay: Confirmatory qHTS for antagonist of cAMP-regulated guanine nucleotide exchange factor 3 (EPAC1) (AID 1645880). Also: nearly all actives have a fitted effect of over 55% in size. Also: potency is read from the fitted curve at half-maximal effect. A digest of the protocol:
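Released BODIPY-GDP fluoresces less than Rap1-bound BODIPY-GDP; the signal is followed at 480/540 nm at 5-min intervals over 30 min, after 5 min at room temperature. Reactions contain 100 nM EPAC1, 250 nM RAP1B-BODIPY-GDP and 50 uM GDP; results are normalized to ATA and DMSO.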

Assay [22] has the same target. Put plainly: Confirmatory qHTS for agonist of cAMP-regulated guanine nucleotide exchange factor 3 (EPAC1) (AID 1645881).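 Also: EPAC1 catalysed release of BODIPY-GDP from Rap1B seen as fluorescence loss; 100% = effect of cAMP agonist control; nearly all actives have a fitted effect of over 75% in size.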
Assay [23] shares this target. Put plainly: Counterscreen qHTS for antagonist of cAMP-regulated guanine nucleotide exchange factor 3 (EPAC1) (AID 1645888). Also: % of control where 0% means no effect. A digest of the protocol: (§2)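 Measured: fluorescence of BODIPY-GDP bound to Rap1B, which falls as exchange proceeds. Conditions include 50 uM competing GDP, 5 and 30 min reads, and a later cAMP challenge for antagonist detection.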
On the technique in general: Counterscreens check selectivity or assay interference.

Assay [24] deals with Rap guanine nucleotide exchange factor 4 (Homo sapiens) (UniProt Q8WZA2). Kind of assay: Confirmatory qHTS for agonist of cAMP-regulated guanine nucleotide exchange factor 4 (EPAC2) (AID 1645884).
Chain of Rap guanine nucleotide exchange factor 4 (Homo sapiens) (Q8WZA2 whole entry, looked up): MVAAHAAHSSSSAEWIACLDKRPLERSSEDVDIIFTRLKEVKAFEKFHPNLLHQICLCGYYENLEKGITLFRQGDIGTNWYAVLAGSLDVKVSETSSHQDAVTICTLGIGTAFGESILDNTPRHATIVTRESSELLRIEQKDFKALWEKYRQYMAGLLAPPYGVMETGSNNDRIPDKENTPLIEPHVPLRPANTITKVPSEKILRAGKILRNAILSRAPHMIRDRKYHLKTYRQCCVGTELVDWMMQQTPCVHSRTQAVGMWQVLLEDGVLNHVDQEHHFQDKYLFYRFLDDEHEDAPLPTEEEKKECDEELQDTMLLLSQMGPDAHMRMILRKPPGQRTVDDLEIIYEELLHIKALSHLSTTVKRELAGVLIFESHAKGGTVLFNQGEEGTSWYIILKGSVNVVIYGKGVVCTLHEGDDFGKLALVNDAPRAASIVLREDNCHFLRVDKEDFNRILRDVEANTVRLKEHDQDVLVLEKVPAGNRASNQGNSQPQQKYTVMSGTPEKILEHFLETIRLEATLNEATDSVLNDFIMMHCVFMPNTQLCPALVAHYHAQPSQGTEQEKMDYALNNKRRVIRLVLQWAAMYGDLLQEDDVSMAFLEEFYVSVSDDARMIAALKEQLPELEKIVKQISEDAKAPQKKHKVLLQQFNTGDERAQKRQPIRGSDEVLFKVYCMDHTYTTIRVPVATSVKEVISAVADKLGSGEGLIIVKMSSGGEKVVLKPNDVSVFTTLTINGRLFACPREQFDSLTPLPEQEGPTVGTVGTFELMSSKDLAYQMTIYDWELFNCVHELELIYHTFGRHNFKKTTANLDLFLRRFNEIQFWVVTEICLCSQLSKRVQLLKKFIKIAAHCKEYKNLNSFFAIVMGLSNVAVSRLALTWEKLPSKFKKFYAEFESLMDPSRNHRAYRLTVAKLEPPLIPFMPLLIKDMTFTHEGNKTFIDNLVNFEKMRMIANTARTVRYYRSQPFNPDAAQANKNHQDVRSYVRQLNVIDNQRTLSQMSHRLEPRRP
Assay [25] has the same target. Put plainly: Confirmatory qHTS for antagonist of cAMP-regulated guanine nucleotide exchange factor 4 (EPAC2) (AID 1645885). Also: % is scaled to controls: 0 for no effect and ±100 for the full control effect; nearly all actives have a fitted effect of over 25% in size.
Assay [26] concerns the target Rap guanine nucleotide exchange factor 3 (Homo sapiens) (UniProt O95398). Kind of assay: Counterscreen qHTS for agonist of cAMP-regulated guanine nucleotide exchange factor 3 (EPAC1) (AID 1645889). Also: % of control where 0% means no effect; nearly all actives have a fitted effect of over 40% in size. In outline:
as §2

Chain of Rap guanine nucleotide exchange factor 3 (Homo sapiens) (O95398 whole entry, looked up): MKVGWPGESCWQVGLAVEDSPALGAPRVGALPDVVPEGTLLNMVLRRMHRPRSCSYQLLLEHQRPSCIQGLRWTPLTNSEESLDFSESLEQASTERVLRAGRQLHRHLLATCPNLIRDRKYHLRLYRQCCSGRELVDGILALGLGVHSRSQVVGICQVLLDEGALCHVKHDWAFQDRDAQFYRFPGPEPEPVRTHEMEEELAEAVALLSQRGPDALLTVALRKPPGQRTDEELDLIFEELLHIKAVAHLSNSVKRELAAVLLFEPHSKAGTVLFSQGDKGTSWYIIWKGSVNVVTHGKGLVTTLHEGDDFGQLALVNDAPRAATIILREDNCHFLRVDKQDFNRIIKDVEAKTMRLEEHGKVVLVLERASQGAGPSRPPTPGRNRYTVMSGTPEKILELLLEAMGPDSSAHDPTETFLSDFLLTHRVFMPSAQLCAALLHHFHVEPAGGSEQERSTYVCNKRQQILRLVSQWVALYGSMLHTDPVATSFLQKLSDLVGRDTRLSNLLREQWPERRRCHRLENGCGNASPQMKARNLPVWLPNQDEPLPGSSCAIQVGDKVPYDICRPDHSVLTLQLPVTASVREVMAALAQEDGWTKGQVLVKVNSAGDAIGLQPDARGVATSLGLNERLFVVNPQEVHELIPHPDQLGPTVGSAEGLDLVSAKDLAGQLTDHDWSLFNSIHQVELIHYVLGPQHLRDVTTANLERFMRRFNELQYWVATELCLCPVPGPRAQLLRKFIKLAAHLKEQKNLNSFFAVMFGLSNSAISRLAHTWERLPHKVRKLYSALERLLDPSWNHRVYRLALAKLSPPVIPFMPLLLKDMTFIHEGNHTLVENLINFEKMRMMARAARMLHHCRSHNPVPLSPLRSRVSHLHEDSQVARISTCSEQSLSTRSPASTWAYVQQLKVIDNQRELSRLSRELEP
Chain of Calcium and integrin-binding protein 1 (Homo sapiens) (Q99828 whole entry, looked up): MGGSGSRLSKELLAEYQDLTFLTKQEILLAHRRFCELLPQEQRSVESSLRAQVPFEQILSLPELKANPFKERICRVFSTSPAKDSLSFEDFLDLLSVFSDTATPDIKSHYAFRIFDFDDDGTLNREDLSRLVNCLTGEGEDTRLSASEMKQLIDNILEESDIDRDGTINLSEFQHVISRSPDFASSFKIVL
Chain of Glutathione peroxidase 1 (Homo sapiens) (P07203 whole entry, looked up): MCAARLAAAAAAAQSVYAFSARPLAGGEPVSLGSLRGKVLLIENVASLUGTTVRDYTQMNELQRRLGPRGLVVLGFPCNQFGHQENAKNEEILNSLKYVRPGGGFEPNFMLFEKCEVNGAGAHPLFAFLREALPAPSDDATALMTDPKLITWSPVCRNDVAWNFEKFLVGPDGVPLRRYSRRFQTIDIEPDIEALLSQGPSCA
Chain of N-terminal Xaa-Pro-Lys N-methyltransferase 1 (Homo sapiens) (Q9BV86 whole entry, looked up): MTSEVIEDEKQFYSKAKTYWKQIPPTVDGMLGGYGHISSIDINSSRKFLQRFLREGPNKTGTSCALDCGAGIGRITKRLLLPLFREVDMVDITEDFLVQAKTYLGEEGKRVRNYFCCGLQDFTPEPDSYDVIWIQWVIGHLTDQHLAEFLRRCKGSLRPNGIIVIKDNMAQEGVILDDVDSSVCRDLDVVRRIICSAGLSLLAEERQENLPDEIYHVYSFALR
Chain of Tyrosyl-DNA phosphodiesterase 1 (Homo sapiens) (Q9NUW8 whole entry, looked up): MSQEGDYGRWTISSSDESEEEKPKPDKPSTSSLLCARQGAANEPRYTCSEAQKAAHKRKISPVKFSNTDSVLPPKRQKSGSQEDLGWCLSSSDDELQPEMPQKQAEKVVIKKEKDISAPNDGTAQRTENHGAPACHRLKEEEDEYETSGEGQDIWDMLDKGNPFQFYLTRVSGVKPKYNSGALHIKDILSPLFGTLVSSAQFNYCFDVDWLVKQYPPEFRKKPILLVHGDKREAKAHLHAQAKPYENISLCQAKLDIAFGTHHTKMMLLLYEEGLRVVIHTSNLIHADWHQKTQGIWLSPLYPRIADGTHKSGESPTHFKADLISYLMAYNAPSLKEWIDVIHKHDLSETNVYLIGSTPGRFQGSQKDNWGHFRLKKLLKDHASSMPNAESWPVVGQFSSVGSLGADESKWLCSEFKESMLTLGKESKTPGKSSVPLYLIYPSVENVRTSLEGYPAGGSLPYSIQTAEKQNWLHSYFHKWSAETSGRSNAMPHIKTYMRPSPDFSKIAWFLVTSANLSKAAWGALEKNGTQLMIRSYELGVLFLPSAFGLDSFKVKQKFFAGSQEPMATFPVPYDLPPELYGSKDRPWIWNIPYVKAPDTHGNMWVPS
Chain of DNA polymerase kappa (Homo sapiens) (Q9UBT6 whole entry, looked up): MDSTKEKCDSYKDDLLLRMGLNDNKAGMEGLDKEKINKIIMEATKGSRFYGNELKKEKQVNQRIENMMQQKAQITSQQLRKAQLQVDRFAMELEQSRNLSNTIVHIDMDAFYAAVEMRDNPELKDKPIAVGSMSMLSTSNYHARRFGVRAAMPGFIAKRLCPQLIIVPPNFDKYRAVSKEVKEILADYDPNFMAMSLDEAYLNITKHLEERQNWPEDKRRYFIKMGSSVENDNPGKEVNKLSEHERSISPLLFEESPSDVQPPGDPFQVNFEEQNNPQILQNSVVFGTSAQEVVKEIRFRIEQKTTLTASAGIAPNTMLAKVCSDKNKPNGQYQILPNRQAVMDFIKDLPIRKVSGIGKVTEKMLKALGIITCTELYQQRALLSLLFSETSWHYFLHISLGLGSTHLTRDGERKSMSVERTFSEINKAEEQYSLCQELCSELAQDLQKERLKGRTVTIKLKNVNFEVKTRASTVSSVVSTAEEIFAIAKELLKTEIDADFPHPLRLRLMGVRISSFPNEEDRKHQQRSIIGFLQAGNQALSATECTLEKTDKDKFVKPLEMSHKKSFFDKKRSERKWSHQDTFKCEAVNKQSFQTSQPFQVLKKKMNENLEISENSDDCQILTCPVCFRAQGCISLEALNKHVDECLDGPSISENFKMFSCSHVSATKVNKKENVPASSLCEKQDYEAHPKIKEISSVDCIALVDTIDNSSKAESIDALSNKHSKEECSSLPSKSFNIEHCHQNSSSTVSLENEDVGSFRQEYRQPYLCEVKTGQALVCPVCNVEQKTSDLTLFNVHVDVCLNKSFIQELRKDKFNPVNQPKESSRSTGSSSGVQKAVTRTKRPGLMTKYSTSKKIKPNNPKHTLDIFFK
Chain of Phospholipid hydroperoxide glutathione peroxidase GPX4 (Homo sapiens) (P36969 whole entry, looked up): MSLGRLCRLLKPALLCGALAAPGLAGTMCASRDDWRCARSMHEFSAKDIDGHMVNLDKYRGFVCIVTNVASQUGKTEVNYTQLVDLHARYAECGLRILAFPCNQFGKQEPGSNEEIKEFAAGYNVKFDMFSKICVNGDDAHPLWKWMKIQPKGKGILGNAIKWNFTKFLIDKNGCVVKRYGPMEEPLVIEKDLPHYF
Chain of DNA repair nuclease/redox regulator APEX1 (Homo sapiens) (P27695 whole entry, looked up): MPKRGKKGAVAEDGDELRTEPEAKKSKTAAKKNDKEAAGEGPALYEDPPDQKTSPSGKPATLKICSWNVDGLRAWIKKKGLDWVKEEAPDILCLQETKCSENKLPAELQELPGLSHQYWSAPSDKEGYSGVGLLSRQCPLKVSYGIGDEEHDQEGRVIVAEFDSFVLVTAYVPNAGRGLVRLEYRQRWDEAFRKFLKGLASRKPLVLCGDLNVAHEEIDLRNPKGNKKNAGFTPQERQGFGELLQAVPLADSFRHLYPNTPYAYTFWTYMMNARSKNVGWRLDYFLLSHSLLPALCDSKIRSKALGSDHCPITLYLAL

Turning to `COc1ccc(C2=Nn3c(nnc3-c3ccccc3F)SC2)cc1OC1CCCC1`, the Potency entry in assay [1] was “inactive”. The Potency in assay [2] is 24.5 µM (active).

For `[2H]C([2H])(Nc1nc(-c2ccccc2C([2H])(C([2H])([2H])[2H])C([2H])([2H])[2H])ncc1C)c1ccc(-n2ccnn2)cc1`, the Potency entry in assay [1], in assay [3] and in assay [4] was “inactive” throughout. Besides, the Z-AUC in assay [5] is -0.917 (inactive); in [5] (measured here: PEO1 parental Z-AUC) it was -1.16; in assay [5] (measured here: PEO4 Z-AUC) it was -0.866.

`CC(C)(C)n1nc(Cc2cccc3ccccc23)c2c(N)ncnc21` registered a parasite growth, % of DMSO control in assay [6] of 23.2%. For the same molecule, the parasite growth remaining, % of DMSO control (lower = more inhibition) in assay [7] came out at 58%. In assay [8], this molecule came in with a parasite growth, % of control (lower = inhibition) of 52.6%. Besides, the growth, % of control in assay [9] was found to be 12.7%. Further, the Potency entry in assay [1] and in [3] was “inactive” in each case.

Regarding `Cc1ccccc1NC(=O)CN1C(=O)N/C(=C\c2cccn2-c2cccc(C(=O)O)c2)C1=O`, the Potency in assay [10] was 28.2 µM (active); in assay [11], 1.78 µM (active); in [12], 1.5 µM (active); in assay [14], 5.8 µM (active); in assay [15], 16.8 µM (active); in assay [16] it was 6.07 µM (active). Also, the Potency is 2.99 µM (active) in assay [18], 16.9 µM (active) in assay [19] and 7.64 µM (active) in assay [20]. Further, the molecule was called inactive in assay [13] and in assay [17]. In assay [1], the Potency entry is “inactive”.

Regarding `CC(=O)c1ccc(N2CCN(S(=O)(=O)c3ccc4c(c3)C(Cl)(Cl)C(=O)N4)CC2)cc1`, the Potency entry in assay [1] is “inactive”. Further, the Potency in [21] was 26.9 µM (active). Moreover, the molecule was called inactive in assay [22] and in [23].

As for `CCC(=O)NC(c1cc(Cl)c2ccccc2c1O)C(C)C` (stereo unspecified), the Potency result in assay [1] and in assay [25] was “inactive” in each case. Besides, the molecule was called inactive in assay [22], in assay [24], in assay [23] and in [26].

Turning to `Cc1cc2c(s1)c1cnn(Cc3cccc(C)c3F)c(=O)c1n2C`, the Potency entry in assay [1] and in [2] was “inactive” in each case.

Take `CCC(=O)NC(c1cccs1)c1cc(Cl)c2cccnc2c1O` (stereo unspecified): the Potency result in assay [1] and in [21] was “inactive” throughout. In addition, the molecule was classed as inactive in [22], in [24], in assay [23] and in [26].

Consider `Fc1ccc(CSc2nc3ncc(Br)cc3[nH]2)cc1`, for which, in [11], the Potency was 56.2 µM (active). In assay [1], the Potency result was “inactive”.

The record behind these values is PubChem BioAssay (NCATS).
